Results on 13 compounds are retold here after the supplement of paper PMC10646978.

Common to all, as to settings: modulator concentration 10 µM
The subject of test [1] is RAW-Dual (murine macrophage reporter line). Briefly: NF-kB reporter (SEAP) activity fold change vs agonist alone; higher = enhanced NF-kB activity. The method, boiled down: (§1)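 In 384-well plates holding 50 000 RAW-Dual murine macrophage reporter cells per well, compound at 10 μM final was pre-incubated for 1 hour at 37 °C, after which a PRR agonist was added overnight. Supernatant SEAP read with QUANTI-Blue at 620 nm absorbance reported NF-κB, and Lucia luciferase read with QUANTI-Luc luminescence reported IRF. Fold change values come from dividing each reporter signal by the mean of agonist-only control wells on the same plate, averaged over replicate plates with propagated errors.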

Test [2] shares this test system. Briefly: IRF reporter (Lucia luciferase) activity fold change vs agonist alone; higher = enhanced IRF activity. The method, boiled down:
as §1

Test [3] shares this test system. The test can be described thus: viability score (confluency relative to resting cells, overnight) (fraction); higher = more viable, active = viable (0.7 or more). In a few lines:
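Compound was added at a final 10 μM to RAW-Dual macrophages in 384-well plates and left overnight. Confluency was imaged with IncuCyte, and two masks were generated in IncuCyte software over all imaged wells. Each viability score is confluency relative to resting cells, and a compound met the cutoff only when both masks were above 70% of resting cells.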

The mark [4] stands for this setting: agonist: CpG ODN 1826 0.5 ug/mL.

SMILES strings stand for the structures. ± gives the standard deviation.

Take `COc1ccc(Nc2nc(Nc3ccc(F)cc3)nc(N3CCOCC3)n2)cc1OC`: the values for the NF-kB reporter in test [1] (setting [4]), in test [1] (agonist: LPS 0.1 ug/mL) and in test [1] (agonist: MPLA […]) were 0.409 ± 0.059, 1.61 ± 0.14 and 2.96 ± 0.16, respectively. Also, the IRF reporter in test [2] (agonist: 3'3'-cGAMP 10 ug/mL) was found to be 0.413 ± 0.036; in test [2] (agonist: LPS 0.1 ug/mL), 1.36 ± 0.17; in test [2] (agonist: MPLA […]), 2.15 ± 0.54. For the same compound, the viability score in test [3] was 0.905 (active).
For the compound `CS(=O)(=O)C1CC2CCC(C1)N2C(=O)c1cccc(Oc2ccc(F)cc2)c1` (stereo unspecified), the NF-kB reporter in test [1] (setting [4]) came to 1.07 ± 0.09; in test [1] (agonist: LPS 0.1 ug/mL), 1.13 ± 0.097; in test [1] (agonist: MPLA […]) it was 1.06 ± 0.15. Also, the results for the IRF reporter in test [2] (agonist: 3'3'-cGAMP 10 ug/mL), in test [2] (agonist: LPS 0.1 ug/mL) and in test [2] (agonist: MPLA […]) were 0.94 ± 0.048, 1.2 ± 0.085 and 1.33 ± 0.17, respectively. Further, the viability score in test [3] was 0.99 (active).
As to `CN1CCN(C(CC(=O)Nc2cccc(C(F)(F)F)c2)C(=O)O)CC1` (stereo unspecified), the NF-kB reporter in test [1] (setting [4]) is 1.02 ± 0.051; in test [1] (agonist: LPS 0.1 ug/mL), 1.09 ± 0.086; in test [1] (agonist: MPLA […]), 0.859 ± 0.038. Further, the IRF reporter in test [2] (agonist: 3'3'-cGAMP 10 ug/mL) was found to be 0.979 ± 0.049; in test [2] (agonist: LPS 0.1 ug/mL), 1.16 ± 0.1; in test [2] (agonist: MPLA […]) it was 1.17 ± 0.26. For the same compound, the viability score in test [3] was 0.999 (active).
As for `CCc1nc2ccc(C(=O)NC3CCC(n4cccn4)CC3)cc2s1` (stereo unspecified), the NF-kB reporter in test [1] (setting [4]) came out at 1.02 ± 0.098; in test [1] (agonist: LPS 0.1 ug/mL), 1.04 ± 0.082; in test [1] (agonist: MPLA […]) it was 1.03 ± 0.054. Further, the IRF reporter stood at 0.959 ± 0.047 in test [2] (agonist: 3'3'-cGAMP 10 ug/mL), 0.964 ± 0.045 in test [2] (agonist: LPS 0.1 ug/mL) and 0.925 ± 0.14 in test [2] (agonist: MPLA […]). Also, the viability score in test [3] was 1 (active).
With `Cc1cc(C)nc(Nc2ncc(O)n2-c2ccc(F)cc2)n1`, the values for the NF-kB reporter in test [1] (setting [4]), in test [1] (agonist: LPS 0.1 ug/mL) and in test [1] (agonist: MPLA […]) were 1.11 ± 0.087, 1.1 ± 0.13 and 1.01 ± 0.038, respectively. For the same compound, the IRF reporter in test [2] (agonist: 3'3'-cGAMP 10 ug/mL) was found to be 0.992 ± 0.074; in test [2] (agonist: LPS 0.1 ug/mL) it was 1.04 ± 0.14; in test [2] (agonist: MPLA […]), 1.16 ± 0.27. In addition, the viability score in test [3] is 0.991 (active).
On to `CCOC(=O)c1c(C)nn(C2CCCCC2)c1N`, for which the NF-kB reporter in test [1] (setting [4]) turned out to be 1.1 ± 0.1; in test [1] (agonist: LPS 0.1 ug/mL), 1.02 ± 0.049; in test [1] (agonist: MPLA […]) it was 1.09 ± 0.099. Moreover, the IRF reporter in test [2] (agonist: 3'3'-cGAMP 10 ug/mL) was 0.954 ± 0.044; in test [2] (agonist: LPS 0.1 ug/mL), 1.2 ± 0.075; in test [2] (agonist: MPLA […]) it was 1.37 ± 0.12. Further, in test [3], the viability score is 1.02 (active).
With `CC(NC(=O)C(=O)Nc1ccc(F)cc1)c1ccccc1` (stereo unspecified), the NF-kB reporter turned out to be 0.972 ± 0.074 in test [1] (setting [4]), 0.984 ± 0.18 in test [1] (agonist: LPS 0.1 ug/mL) and 0.939 ± 0.097 in test [1] (agonist: MPLA […]). Further, the IRF reporter in test [2] (agonist: 3'3'-cGAMP 10 ug/mL) came out at 0.987 ± 0.069; in test [2] (agonist: LPS 0.1 ug/mL) it was 1.22 ± 0.21; in test [2] (agonist: MPLA […]), 1.28 ± 0.2. For the same compound, the viability score in test [3] was 0.994 (active).
For `CC(C(=O)O)c1ccc(C(=O)c2cccs2)cc1` (stereo unspecified), the NF-kB reporter in test [1] (setting [4]) was determined as 1.17 ± 0.17; in test [1] (agonist: LPS 0.1 ug/mL), 1.08 ± 0.24; in test [1] (agonist: MPLA […]), 0.995 ± 0.065. For the same compound, the figures for the IRF reporter in test [2] (agonist: 3'3'-cGAMP 10 ug/mL), in test [2] (agonist: LPS 0.1 ug/mL) and in test [2] (agonist: MPLA […]) were 0.97 ± 0.03, 1.22 ± 0.14 and 1.23 ± 0.14, respectively. For the same compound, the viability score in test [3] is 1.01 (active).
For `CNC1(C)C2CCC(C2)C1(C)C.Cl` (stereo unspecified), the NF-kB reporter in test [1] (setting [4]) was 0.914 ± 0.23; in test [1] (agonist: LPS 0.1 ug/mL) it was 0.931 ± 0.058; in test [1] (agonist: MPLA […]), 0.961 ± 0.061. Besides, the IRF reporter in test [2] (agonist: 3'3'-cGAMP 10 ug/mL) was determined as 0.911 ± 0.078; in test [2] (agonist: LPS 0.1 ug/mL), 1.1 ± 0.24; in test [2] (agonist: MPLA […]), 1.06 ± 0.12. Also, the viability score in test [3] is 1 (active).
On to `CCC(=O)Nc1ccc(N2CCOCC2)c(Cl)c1`, for which the NF-kB reporter was 1.11 ± 0.12 in test [1] (setting [4]), 0.945 ± 0.087 in test [1] (agonist: LPS 0.1 ug/mL) and 1.03 ± 0.052 in test [1] (agonist: MPLA […]). In addition, the IRF reporter in test [2] (agonist: 3'3'-cGAMP 10 ug/mL) worked out at 0.838 ± 0.095; in test [2] (agonist: LPS 0.1 ug/mL), 0.982 ± 0.054; in test [2] (agonist: MPLA […]), 1.01 ± 0.11. The viability score in test [3] was 0.996 (active).
For `CC(=NN1CCN(Cc2cccc3ccccc23)CC1)c1ccc(Cl)cc1`, the figures for the NF-kB reporter in test [1] (setting [4]), in test [1] (agonist: LPS 0.1 ug/mL) and in test [1] (agonist: MPLA […]) were 0.9 ± 0.086, 1.06 ± 0.077 and 1.01 ± 0.086, respectively. Moreover, the IRF reporter in test [2] (agonist: 3'3'-cGAMP 10 ug/mL) was 1 ± 0.068; in test [2] (agonist: LPS 0.1 ug/mL), 1.19 ± 0.13; in test [2] (agonist: MPLA […]), 0.992 ± 0.12. Besides, the viability score in test [3] is 1.01 (active).
With `CC1CN(C2=NC(=O)C(=Cc3ccc(-c4ccccc4Cl)o3)S2)CC(C)O1` (stereo unspecified), the results for the NF-kB reporter in test [1] (setting [4]), in test [1] (agonist: LPS 0.1 ug/mL) and in test [1] (agonist: MPLA […]) were 0.495 ± 0.054, 0.841 ± 0.053 and 0.943 ± 0.089, respectively. For the same compound, the IRF reporter was determined as 0.813 ± 0.053 in test [2] (agonist: 3'3'-cGAMP 10 ug/mL), 1.34 ± 0.12 in test [2] (agonist: LPS 0.1 ug/mL) and 1.44 ± 0.15 in test [2] (agonist: MPLA […]). Also, the viability score in test [3] is 1.02 (active).
For `CC(C)Nc1cc(-c2c[nH]c(C(=O)N[C@H](CO)c3cccc(Cl)c3)c2)c(Cl)cn1`, the NF-kB reporter is 0.208 ± 0.012 in test [1] (setting [4]), 0.0734 ± 0.0045 in test [1] (agonist: LPS 0.1 ug/mL) and 0.158 ± 0.01 in test [1] (agonist: MPLA […]). Further, the IRF reporter in test [2] (agonist: 3'3'-cGAMP 10 ug/mL) is 0.677 ± 0.022; in test [2] (agonist: LPS 0.1 ug/mL), 1.46 ± 0.12; in test [2] (agonist: MPLA […]), 0.62 ± 0.093. The viability score in test [3] was 0.742 (active).
